Reference: PubChem BioAssay (NCI)
This is part of a sample that, as a whole, favours compounds with a hit. Of some 79,000 tested, about 15% had one in any assay. A number with no mark means an inactive call. The source made the active and inactive calls. Rule as the data show it: active = growth inhibition above about 70%; inactive = the rest.

Key:
[1] = NCI Yeast Anticancer Drug Screen. Data for the rad50 strain (AID 155);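 also: 0% = growth of vehicle-only cultures of the same strain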; details: S. cerevisiae rad50 strain growth inhibition, hits give high values
In short: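 DNA repair mutant yeast, compound exposure, growth read-out; inhibition is taken relative to vehicle.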

[2] = NCI Yeast Anticancer Drug Screen. Data for the mec2-1 strain (AID 157); details: S. cerevisiae mec2-1 strain, hits give high values
In short: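 Each compound was tested on mec2-1 yeast, a strain altered in DNA damage repair or cell cycle control. Growth inhibition is reported relative to vehicle.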

[3] = NCI Yeast Anticancer Drug Screen. Data for the sgs1 mgt1 strain (AID 161);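 also: 0% = growth of cultures given vehicle only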; details: S. cerevisiae sgs1 mgt1 strain, hits give high values
In short: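 Test agents were incubated with a DNA-repair-mutant yeast strain. Growth was then read and compared against vehicle-treated controls.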

[4] = NCI Yeast Anticancer Drug Screen. Data for the cln2 rad14 strain (AID 165);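 also: 0% = growth equal to vehicle treated cultures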; details: S. cerevisiae cln2 rad14 strain, hits give high values
In short: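 Test compounds were added to cln2 rad14 yeast cultures; inhibition of growth was then determined by comparison with vehicle treatment.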

[5] = NCI Yeast Anticancer Drug Screen. Data for the bub3 strain (AID 167); details: S. cerevisiae bub3 mutant strain, hits give high values
In short: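 In this screen, a yeast mutant lacking normal mitotic checkpoint function is challenged with compound. Relative growth versus vehicle gives the inhibition value.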

[6] = NCI Yeast Anticancer Drug Screen. Data for the mlh1 rad18 strain (AID 175); details: S. cerevisiae mlh1 rad18 strain growth inhibition, hits give high values
In short: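 Inhibition values reflect reduced growth of mutant yeast versus vehicle-treated controls following compound exposure; the mutations affect DNA damage repair.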

[7] = at 5.0 µM (retest, dose inferred, filed as 0.5)
[8] = at 50.0 µM (retest, dose inferred, filed as 5.0)

SMILES	growth inhibition [1, 7]	growth inhibition [1, 8]	growth inhibition ([1]; at 50.0 µM)	growth inhibition [2, 7]	growth inhibition [2, 8]	growth inhibition ([2]; at 50.0 µM)	growth inhibition [3, 7]	growth inhibition [3, 8]	growth inhibition ([3]; at 50.0 µM)	growth inhibition [4, 7]	growth inhibition [4, 8]	growth inhibition ([4]; at 50.0 µM)	growth inhibition [5, 7]	growth inhibition [5, 8]	growth inhibition ([5]; at 50.0 µM)	growth inhibition [6, 7]	growth inhibition [6, 8]	growth inhibition ([6]; at 50.0 µM)
O=C1C(=O)C(Cl)=C(Cl)C(Cl)=C1Cl	-3%	97% (active)	99.3% (active)	7%	99% (active)	99.7% (active)	1%	95% (active)	99.5% (active)	-12%	98% (active)	98.5% (active)	-25%	97% (active)	99.3% (active)	-7%	98% (active)	99.1% (active)
Cc1ccc(S(=O)(=O)Oc2c([N+](=O)[O-])cc(C)cc2[N+](=O)[O-])cc1	29%	54%	96.6% (active)	10%	29%	97.6% (active)	14%	21%	98.2% (active)	-1%	17%	82.7% (active)	5%	34%	94% (active)	17%	59%	95.1% (active)
O=C(O)C1(Cc2ccc3c(c2)CCC3)Cc2ccccc2C1=O (configuration not stated)	9%	9%	89.9% (active)	-6%	-6%	92.4% (active)	3%	3%	87.5% (active)	3%	3%	88.2% (active)	-7%	-7%	90.2% (active)	1%	1%	87% (active)
CCNC(=O)COc1ccc(Cl)cc1Cl	-2%	10%	-17.6%	-10%	2%	-19.4%	0%	-6%	-15.4%	7%	13%	38.8%	-5%	-3%	-29.4%	8%	2%	-27.4%
O=C(SCCCc1ccccc1)c1cc([N+](=O)[O-])cc([N+](=O)[O-])c1	98% (active)	87% (active)	75.7% (active)	100% (active)	98% (active)	66.3%	99% (active)	94% (active)	85.8% (active)	94% (active)	89% (active)	78.6% (active)	98% (active)	98% (active)	66%	98% (active)	94% (active)	76.6% (active)
O=C1c2ccccc2C2N1CCCN2C(=O)c1sc2ccccc2c1Cl (configuration not stated)	49%	98% (active)	90% (active)	30%	99% (active)	92% (active)	29%	99% (active)	92.8% (active)	28%	96% (active)	90.3% (active)	35%	98% (active)	92% (active)	44%	98% (active)	90.5% (active)
CCC(C)SSc1ccccc1C(=O)Nc1ccc(Cl)cc1 (configuration not stated)	3%	52%	79.5% (active)	14%	93% (active)	93.9% (active)	-12%	83% (active)	91.7% (active)	-5%	85% (active)	74.1% (active)	-2%	93% (active)	91.3% (active)	7%	91% (active)	87.7% (active)
COc1ccc(C2c3cn[nH]c3CC3CCCCC32)cc1 (configuration not stated)	25%	98% (active)	75.8% (active)	-8%	99% (active)	83.8% (active)	9%	98% (active)	85.5% (active)	31%	99% (active)	89.8% (active)	-20%	99% (active)	88.3% (active)	8%	98% (active)	90.7% (active)
CCCCCCCCCCCCCC1=NCC(C)(C)N1	83% (active)	100% (active)	99.2% (active)	85% (active)	100% (active)	97.3% (active)	91% (active)	100% (active)	99.7% (active)	66%	99% (active)	97.8% (active)	89% (active)	100% (active)	99.7% (active)	82% (active)	100% (active)	99.5% (active)
